# From PubChem BioAssay
# Most compounds without a hit are left out; they make up all but 19% or so of the library.
# HT1080 IDH1KD tx = toxicity to HT-1080 IDH1 knockdown cells (counter line); HT-1080 IDH1 knockdown viability, ATP luminescence, 48 h; Potency, µM (doses to about 46.1 µM), for inactives: at the top dose activity, negative = toxicity, usual class: cytotoxic; actives 2% (n = 360,000);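 also: 0% = DMSO wells and -100% = cell-free medium wells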
#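 % activity derives from luminescence (CellTiter-Glo), normalised to DMSO and no-cell wells. HT-1080-IDH1KD cells, 750/well, had 48 h compound exposure at 37 °C.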
# DT40 TDP1 no CPT = qHTS for Inhibitors of human tyrosyl-DNA phosphodiesterase 1 (TDP1): qHTS in cells in absence of CPT; Potency, µM (doses to about 46.2 µM), for inactives: at the top dose activity change, negative = growth inhibition, actives largely listed as inhibitors; actives 15% (n = 420,000); DT40 Tdp1-/- hTDP1 cells, no CPT, ATP luminescence, 48 h; also: nearly all actives have a fitted effect of over 55% in size
#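 Camptothecin absent (DMSO only). Human TDP1-complemented DT40 knockout cells, 400 cells/well, 37 °C for minimum 48 hr; ATP measured via CellTiter-Glo, 30 min dark incubation, luminescence.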
# KB-V1 cytotox = kills drug-selected multidrug resistant KB-V1 cells | KB-V1 MDR cells viability, CellTiter-Glo, 72 h | Potency, µM (highest dose often 46.1 µM), usual class: cytotoxic | actives 3.4% (n = 400,000); also: nearly all actives have a fitted effect of over 60% in size
#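 qHTS viability screen in drug-selected KB-V1 MDR cells: 72 h compound treatment at 37 degrees C, ATP luminescence end point.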
# HT1080-NT tox = kills 2HG-producing HT-1080-NT fibrosarcoma cells; HT-1080-NT fibrosarcoma viability, CellTiter-Glo ATP luminescence, 48 h; Potency, µM (titrated, usually from 46.1 µM), for the others: at the top dose activity, negative = less viability, usual class: cytotoxic; actives 1.6% (n = 360,000); AID 686970;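 also: NT is the 2HG producing partner of a matched IDH1 knockdown line; 0% = DMSO-treated cells and -100% = media-only wells without cells; nearly all actives have a fitted effect of over 55% in size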
#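 A 48-hour cytotoxicity screen used HT-1080-NT cells plated 2 hours before compound delivery. ATP-based CellTiter-Glo luminescence measured viability, normalized to DMSO and no-cell controls.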
# TDP1 cell CPT = growth inhibition of DT40 Tdp1-/-;hTDP1 cells with camptothecin (screen for TDP1 inhibitors); chicken DT40 Tdp1-/-;hTDP1 cells + 20 nM CPT, ATP luminescence, 48 h; Potency, µM (series often up to 46.2 µM), for the others: at the top dose activity change, negative = growth inhibition, hits mostly inhibitors; actives 12% (n = 420,000); also: nearly all actives have a fitted effect of over 55% in size
#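 Chicken DT40 Tdp1-/- cells stably complemented with human TDP1 were seeded at 400 cells/well in medium containing 20 nM camptothecin, exposed to pin-transferred compounds, and grown at 37 °C for at least 48 hr. Viability was read as ATP luminescence.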
# KB-3-1 cytotox = KB-3-1 parental cell cytotoxicity | Potency, µM (series often up to 46.1 µM), usual class: cytotoxic | KB-3-1 viability, CellTiter-Glo ATP luminescence, 72 h | actives 1.4% (n = 400,000); also: nearly all actives have a fitted effect of over 60% in size
#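 Parental KB-3-1 viability, qHTS format: 72 h compound exposure, 37 °C; CellTiter-Glo; media-only wells and DMSO plates as controls; concentration-effect fits on corrected data.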
# Starred values were filed as active, the others as inactive; i = inactive; ? = inconclusive; nt = not tested or not shown; [ ] = remark or other dose. Calls follow the shape of the dose curve; as a rule, active = well fitted curve in the direction sought with a large enough effect; inconclusive = small, poorly fitted or top-dose-only effect, or another doubt; inactive = no such curve, though single readings can be large; an effect the other way counts as inactive or inconclusive. Unless noted, % is scaled to controls: 0 for no effect and ±100 for the full control effect; potency is read from the fitted curve at half-maximal effect.
SMILES,HT1080 IDH1KD tx,DT40 TDP1 no CPT,KB-V1 cytotox,HT1080-NT tox,TDP1 cell CPT,KB-3-1 cytotox
CC1(C)OCC(CNC(=O)c2[nH]c(C(F)(F)F)nc2-c2ccccc2)O1 (stereo not drawn),-4%,3%,i,-3%,-14%,i
O=C(COc1ccc(S(=O)(=O)NC2CCCCC2)cc1Cl)N1CCN(c2ccccc2)CC1,?,?,5.8µM*,-13%,?,i
CC1CCC/C(=N\NC(=S)NCc2ccccc2)C1 (stereo not drawn),-5%,-10%,i,-4%,-12%,i
CCN(CC)S(=O)(=O)c1ccc(N2CCOCC2)c(NC(=O)Cc2ccc(Cl)cc2)c1,-17%,?,?,-11%,?,i
O=C(COc1ccc(Cl)cc1)Nc1ccccc1C(=O)NCc1cccnc1,-1%,23µM*,nt,-8%,?,nt
CCOc1ccccc1C(=O)N(Cc1ccccc1)Cc1cc2cc3c(cc2[nH]c1=O)OCCO3,8%,23µM*,?,9%,26µM*,i
Cc1cccc(OCCSc2nc(-c3cccs3)nc3cc(=O)[nH]n23)c1,nt,?,?,nt,?,i
CC(C(=O)NCCCc1ccccc1)n1cccc1C(=O)c1ccccc1 (stereo not drawn),1%,?,i,10%,?,i
COc1cccc(C(=O)c2cn(CC(=O)Nc3cccc(C)c3C)c3nc(C)ccc3c2=O)c1,nt,-13%,i,nt,-18%,i
COc1ccc(C(=O)Nc2cc(OC)c(Cl)cc2OC)cc1,12%,?,i,5%,-22%,?
CCN(CC)c1ccc(/C=N/NC(=O)c2ccc([N+](=O)[O-])cc2)cc1,7%,-8%,i,4%,-12%,i
COc1ccc(C(=O)NC(=S)N2CCOCC2)cc1OC,-1%,-5%,i,-5%,-1%,i
COc1ccc(CCC(=O)OCC(=O)Nc2ccccc2)cc1,-1%,-16%,i,0%,9%,i
O=C(COc1ccccc1Cl)NCc1ccco1,5%,-26%,i,8%,-5%,i
CC(=O)c1c(C)oc2c(Cl)cc(NS(=O)(=O)c3ccc(Cl)cc3)cc12,nt,nt,?,nt,nt,i
COC(=O)c1ccc(N2CCN(c3ccccc3)CC2)c(NC(=O)C2CC2)c1,-5%,16µM*,?,-1%,21µM*,i
Cc1cccc(CNC(=O)c2sc(=O)n(Cc3c(C)cccc3C)c2C)c1,?,23µM*,21µM*,-14%,?,?
COc1ccccc1OCC(=O)Nc1c2c(nn1-c1ccccc1)CS(=O)(=O)C2,7%,-10%,i,16%,-16%,i
Cc1cc(C)nc(SCC(=O)N/N=C/c2cccc([N+](=O)[O-])c2)n1,-5%,23µM*,i,0%,18µM*,i
Cc1ccc(NC(=S)N(Cc2cccs2)Cc2cc3cc(C)cc(C)c3[nH]c2=O)cc1,6%,?,i,6%,?,i
Cc1cc(C)nc(SCC(=O)N/N=C/C=C/c2ccccc2)n1,-4%,?,i,-4%,?,i
NC(=O)N=Nc1c(O)[nH]c2ccc([N+](=O)[O-])cc12,1%,10%,i,0%,4%,i
CCc1cc(C(=O)N2CCCC(C(=O)c3ccc(Oc4ccccc4)cc3)C2)n(C)n1 (stereo not drawn),?,15µM*,i,-16%,10µM*,?
CC(C)C(OC(=O)c1nsc(Cl)c1Cl)C(=O)NCc1ccccc1 (stereo not drawn),20%,0%,?,21%,-3%,i
Cc1c(CCC(=O)NCCCn2ccnc2)c(=O)oc2c(C)c3oc4c(c3cc12)CCCC4,-17%,?,i,-21%,?,23µM*
SMILES,HT1080 IDH1KD tx,DT40 TDP1 no CPT,KB-V1 cytotox,HT1080-NT tox,TDP1 cell CPT,KB-3-1 cytotox
CC(=O)C1=CCC(c2ccccc2F)N(S(=O)(=O)c2ccc(C)cc2)C1 (stereo not drawn),?,?,i,?,?,i
C=CCOc1ccc(/C=C/C(=O)OCC(=O)NCc2cccs2)cc1,4%,?,i,2%,-26%,i
COc1cc2c(C#CCCCO)c(-c3ccsc3)oc(=O)c2cc1OC,0%,9.2µM*,i,-1%,23µM*,i
CC1C(=O)N(Cc2cn(CC3CCCCC3)nn2)CCS(=O)(=O)N1Cc1ccc(-c2ccc(F)nc2)cc1 (stereo not drawn),1%,-24%,i,-3%,?,i
COc1ccc(OC)c(CNC(=O)c2cc3c(-c4ccc(OC)c(OC)c4)nn(C)c3s2)c1,nt,8.2µM*,?,nt,?,i
C(=C\c1ccc2ccccc2n1)/c1ccc2ccccc2n1,nt,?,?,nt,13µM*,?
COc1ccc(-n2ncc(C(=O)N3CCN(c4ccc(F)cc4)CC3)c2C)cc1,-5%,?,?,-10%,-29%,i
O=[N+]([O-])c1ccc(N=Nc2ccc(O)c3ccccc23)cc1,?,2.6µM*,15µM*,26µM*,15µM*,?
Cc1cc(Cl)ccc1OCC(=O)N[C@@H](Cc1ccccc1)c1nc2ccccc2[nH]1,?,16µM*,?,?,21µM*,?
O=C1CC(c2cccc(Cl)c2)Cc2nc(N3CCOCC3)ncc21 (stereo not drawn),0%,21µM*,i,-2%,?,i
Oc1ccccc1C(=S)N1CCN(c2cccc(Cl)c2)CC1,-18%,?,i,-12%,23µM*,i
COc1ccccc1C(=O)Nc1nc2n(n1)C(c1ccc(F)cc1)C=C(c1ccc(Cl)cc1)N2 (stereo not drawn),nt,?,?,nt,?,i
Cn1ncc(SCc2ccccc2)c(Cl)c1=O,?,10µM*,?,-5%,9.2µM*,?
O=C(Cn1c2ccccc2c2nc3n(c(=O)c21)CCS3)N1CCCC1,-1%,2%,i,-3%,-8%,i
COC(=O)c1ccc(C2c3c(oc4cc(C)c(C)cc4c3=O)C(=O)N2c2ccccn2)cc1 (stereo not drawn),nt,-3%,i,nt,18%,i
CSc1cccc(NC(=S)Nc2ccc(F)cc2)c1,5%,?,i,-4%,23µM*,i
O=C1C(=Cc2cccs2)C(=O)c2ccccc21,-10%,-6%,i,-3%,3%,i
CC1CN(c2ncnc3c2c(-c2ccccc2)cn3-c2ccc(F)cc2)CC(C)O1 (stereo not drawn),?,9.2µM*,?,?,16µM*,i
